The whole screen tested about 310,000 compounds, of which about 11,000 (3.5%) were called active. A call without a number means that no potency is given here. Not shown: some 8% with an inconclusive outcome. Calls follow the shape of the dose curve; as a rule, active = well fitted inhibition curve with a large enough effect; inconclusive = small, poorly fitted or top-dose-only effect, or effect the other way; inactive = flat fitted curve, though single readings scatter. This excerpt belongs to a sample that is enriched for actives.
Test: VP16 counterscreen qHTS for inhibitors of ROR gamma transcriptional activity;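 also: Gal4-VP16 expression switched on by copper sulfate through the metallothionein promoter; nearly all actives have a fitted effect of over 50% in size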
Settings: Drosophila S2 Gal4-VP16 UAS-luciferase, luminescence, 20 h; series mostly up to 53.6 µM
Potency is read from the fitted curve at half-maximal effect.

Row | Structure (SMILES) | Potency
1 | CN(Cc1ccccc1)C(=O)CSc1nc2ccccc2[nH]1 | inactive
2 | Cc1cccc(NC(=O)NC(=S)NC(=O)c2ccccc2)c1 | 5.01 µM (active)
3 | COc1cccc(CNC(=O)CCC2CCCN(C(=O)c3ccc(F)c(Cl)c3)C2)c1 (configuration not stated) | inactive
4 | COc1ccc(-c2nn(-c3ccccc3)cc2C(=O)Nc2nccs2)cc1OC | 22.4 µM (active)
5 | COc1ccc(CNS(=O)(=O)c2cc(-c3cc(C)no3)ccc2C(C)C)cc1 | inactive
6 | Cc1c(C(=O)NCC(c2ccco2)N2CCCC2)oc2ccc(Cl)cc12 (configuration not stated) | inactive
7 | Cc1ccccc1C(=O)NC(=S)Nc1ccc(N2CCN(C(=O)c3ccccc3)CC2)cc1 | 5.62 µM (active)
8 | Cc1ccc(-c2csc(NC3OC(=O)c4ccccc43)n2)cc1 (configuration not stated) | inactive
9 | C=C1CCN(C(CC(C)C)C(=O)N2CCOCC2)S(=O)(=O)c2ccccc21 (configuration not stated) | inactive
10 | Cc1cc2cc(CNC(=O)c3ccc(S(=O)(=O)N4CCOCC4)cc3)ccc2[nH]1 | inactive
11 | Cc1cc(SCc2c(F)cccc2Cl)nc(=O)[nH]1 | inactive
12 | CCOC(CNC(=O)C1CCN(S(=O)(=O)c2ccc3nc4c(c(C(=O)O)c3c2)CC(C)CC4)CC1)OCC (configuration not stated) | inactive
13 | O=C(N/N=C/c1ccc(O)cc1)/C(=C/c1ccc([N+](=O)[O-])cc1)NC(=O)c1ccccc1 | inactive
14 | COc1ccc(OCc2cc(C(=O)N3CCCC3)no2)c2ccccc12 | inactive
15 | O=C(Nc1nc2ccc([N+](=O)[O-])cc2s1)c1ccncc1 | inactive
16 | CCCN1CCC(=O)N(C(CSc2ccc(OC)cc2)Cc2ccccc2)CC1 (configuration not stated) | inactive
17 | COc1ccc(C(C(=O)NC2CCCC2)N(CCCO)C(=O)Cn2nnc(-c3ccc(C)o3)n2)cc1 (configuration not stated) | inactive
18 | O=C(c1cn(-c2ccccc2)nc1-c1cccnc1)N1CCCCC1 | inactive
19 | Cc1nn(CC(=O)NC2CCCCC2)c(=O)c2cccn12 | inactive
20 | Cc1cc(C(=O)CSc2nc(N)cc(=O)[nH]2)c(C)n1CCc1ccc(Cl)cc1 | inactive
21 | Cc1ccc(NC(=O)CCC(=O)c2ccc(Br)cc2)cc1 | inactive
22 | CC(C)NS(=O)(=O)c1ccc(OCC(=O)NC2CCCCCC2)cc1 | inactive
23 | COc1cc(/C=N/Nc2nn3cnnc3c3ccccc23)cc(OC)c1OC | inactive

Row | Structure (SMILES) | Potency
24 | C=CCn1c(=S)sc2c(=O)[nH]c(C)nc21 | inactive
25 | COc1nc(-c2ccc(Cl)cc2)ccc1-c1noc(-c2cccs2)n1 | inactive
26 | CCOC(=O)c1c(-c2ccc(C)cc2)csc1/N=C(\C)C1=C(O)c2ccccc2C1=O | inactive
27 | CCCCn1c(SCC(=O)NCC2CCCO2)nc2ccc(N3CCOCC3)cc2c1=O (configuration not stated) | 11.2 µM (active)
28 | CCOc1ccc(N2C(=O)CC(N(O)c3ccccc3)C2=O)cc1 (configuration not stated) | inactive
29 | CC(=O)CCC(=O)c1ccc2ccccc2c1 | inactive
30 | CCOC(=O)c1ccc(N2C(=O)CC(N(C)Cc3ccccc3)C2=O)cc1 (configuration not stated) | inactive
31 | COc1ccc2nc(Nc3nc4ccc(NC(C)=O)cc4s3)sc2c1 | 7.08 µM (active)
32 | CC1=C(C(N)=O)C(c2ccc(F)cc2)n2nc(CCCO)nc2N1 (configuration not stated) | inactive
33 | S=C(NCc1ccc(Cl)cc1)NC1CCCCC1 | 7.94 µM (active)
34 | COc1ccc(OC)c(S(=O)(=O)N2CCCC(C(=O)NCCc3ccccc3)C2)c1 (configuration not stated) | inactive
35 | O=C(Nc1ccccc1)N1CCN(Cc2ccccc2)CC1 | inactive
36 | CC(NC(=S)Nc1ccccc1)C1COc2ccccc2O1 (configuration not stated) | 5.01 µM (active)
37 | Cc1cccc(C(=O)NC(=S)N2CCN(c3ccc([N+](=O)[O-])cc3)CC2)c1 | 1 µM (active)
38 | Cc1cc2occ(CC(=O)NNC(=O)c3ccccc3F)c2cc1C | inactive
39 | O=C(CC(O)(C(F)(F)F)C(F)(F)F)Nc1ccc(Cl)c(Cl)c1 | 5.01 µM (active)
40 | COc1ccc(CNC(=O)C2CCN(S(=O)(=O)c3ccc(SC)cc3)CC2)cc1 | inactive
41 | O=C(O)c1ccc2c(=O)n3c(nc2c1)/C(=C/c1ccc(OC(F)F)cc1OC(F)F)CC3 | inactive
42 | CC(=O)N1c2ccc(S(=O)(=O)N3CCC(C(=O)N4CCN(c5ccccc5)CC4)CC3)cc2CC1C (configuration not stated) | inactive
43 | CC(Cc1cccs1)N(Cc1ccc(Cl)cc1)C(=O)c1ccncc1 (configuration not stated) | inactive
44 | CCN(CC)S(=O)(=O)c1ccc(-c2cn3ccc(C)cc3n2)cc1 | inactive
45 | CCn1c(O)c(N=NC2=NC(=O)CS2)c2cc(C)ccc21 | 12.6 µM (active)
46 | Cc1ccc(OCC(=O)Nc2ccc(S(=O)(=O)Nc3ccccn3)cc2)cc1 | inactive

Row | Structure (SMILES) | Potency
47 | O=C(CCC1CCN(C(=O)c2cccc(Cl)c2F)CC1)Nc1ccccc1 | inactive
48 | COc1cc(S(=O)(=O)N2CCN=C2c2ccccc2)ccc1Cl | inactive
49 | CCC(=O)/C(=C(/O)c1ccccc1)c1nc2ccccc2[nH]1 | inactive
50 | CC1CCN(CCCn2c(SCC(=O)NC3CCCC3)nc3ccccc3c2=O)CC1 | inactive
51 | Fc1ccc2[nH]c3c(N4CCN(Cc5ccc6c(c5)OCO6)CC4)ncnc3c2c1 | 7.08 µM (active)
52 | COc1cc2c(cc1OC)/C(=C/C(=O)c1ccc(NC(C)=O)cc1)NCC2 | inactive
53 | CCOc1ccccc1NS(=O)(=O)c1c[nH]c(C(=O)OC)c1 | inactive
54 | Cc1ccc(C2CCN(C(=S)Nc3cccc(Cl)c3)C2)cc1 (configuration not stated) | 12.6 µM (active)
55 | CC(C)(C)SCCSC1=CC(=O)CC(c2ccccc2)C1 (configuration not stated) | inactive
56 | CCOC(=O)c1c(-c2cccc(C)c2)csc1NC(=O)c1c(-c2ccccc2)noc1C | inactive
57 | CC(=O)N(CCCN(C)C)c1nc2ccc(C)cc2s1 | inactive
58 | CCCc1cc(C(=O)N2CCCC(CO)(CCCc3ccccc3)C2)n(C)n1 (configuration not stated) | inactive
59 | O=C(/C=C/c1ccco1)Nc1cccc(-c2nc3ccccc3[nH]2)c1 | inactive
60 | COc1ccccc1C(=O)N/C(=C/c1ccco1)C(=O)Nc1ccc(C(=O)O)cc1 | inactive
61 | Cc1cc(C)nc(N/N=C/c2c(CO)cnc(C)c2O)n1 | inactive
62 | CCOC(=O)C(C)Sc1nc2ccccc2c(=O)n1CC1CCCCC1 (configuration not stated) | inactive
63 | CN(C)C(=O)CCC(=O)N1CCCCC1C(=O)Nc1ccc(Oc2ccccc2F)cc1 (configuration not stated) | inactive
64 | CCCOc1ccc(-c2c(C(=O)N/N=C/c3ccco3)nnn2-c2nonc2N)cc1 | 15.8 µM (active)
65 | COc1ccc(C2CC(c3ccc(C)cc3)Nc3ncnn32)cc1 (configuration not stated) | inactive
66 | C/C(=N\NC(=O)C(N)=O)c1ccc2c(c1)OCCO2 | inactive
67 | Cc1ccc(NC(=O)c2c(NC(=O)CCC(=O)O)sc3c2CCCCC3)cc1 | inactive
